# Tested on: VDR homodimer (NR concentration 270 nM)
# Experiment: PBM binding z-score (relative to random genomic background probes); higher = stronger binding; sequences stand for … in GC…GCGATTGACAGCGTAGAATGAAGG
# Outline: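 For binding z-scores, the reference was random background probes on custom Agilent 4×180K protein-binding microarrays. These arrays were incubated 1 h with ligand-free nuclear receptor dimers in PBS pH 7.4, 2% milk, 0.02% Triton X-100, 1 mM DTT, 0.2 mg/mL BSA and 0.4 mg/ml salmon testes DNA. Fluorescence was scanned after antibody detection of each partner (one per run) and regression-normalized.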
row,Sequence,PBM binding z-score
1,AATACAGGGTCATCGTAGGCCAGAGTTCGCACAG,5.37
2,CCTATTAGTTGACCATAAGGGAAACCGAAGCTCG,0.692
3,CCGAGCAGGCCAGGGTCACTCAAGCATTTCGCTT,1.31
4,CTCGAAAGGTCGTGCTCAGGTGTGTATACCAAAC,0.893
5,CCTCGGAGGACAACACGAGGTCAGAGCTGCCAGA,1.85
6,TCTGCTAGGTCAGTTGGTCAGCAAACGAGCTGCC,-0.695
7,GCATATAGGTAATACAAGGTGAAAGTACGATTGT,0.163
8,ATCTCTAGGTACAAGTTCAGTGAATCCCGAGGAT,2.83
9,ATCGAAAGATCGAAGGTGAGTATACCCACCCGAA,-0.259
10,CCTAGCAGGCCAATCTGGGTCACTGAAGGCTTGA,-0.314
11,CCAGACAGGTGAAAGGTAACTCATTCTGGTACGC,0.0322
12,ATCTCTAGGTAACACTCAGTTCAGTGAAGAACGC,2.25
13,ACTTACGGGTCAAAGAGGTTATAGCACGCGTATA,3.59
14,CCTATTAGTTGACGATAAGGGCAACCGAAGCTCG,0.415
15,GCTTACGGGTCAAAGGATATAGCATGAATAGAAT,0.703
16,ACAGACAGCTGATGAAGGTAACTCAGGCTATCAT,0.0545
17,GGAACGAGGGCAAAGTTGATAGCGTCTGTCGACG,1.43
18,TTACCAAGGTGAAGATCGTTGATCCCTCTGTAGA,-0.499
19,TATTGTAGATCAAGCAGGTTAAGAAAGCCTGAGT,0.132
20,CCTCGGAGGACAGAAGGTCAGTGCTGTCCGCTTT,0.261

row,Sequence,PBM binding z-score
1,GCTATTAGTTGAAAGGGCAACAGAATGATTCTCG,0.397
2,TAGCCTAGGTCATTGGCCAGTATACCACGCGAAC,1.26
3,ACTCGGAGGACAATGGTCAGAGCTACGCCAGTGA,-0.36
4,TCATATAGGTAAATGCTAGGCGAAAGTCCGATCT,0.181
5,CCTCAAAGTTCAACTAAGGTAACGTAAAGCACGC,4.44
6,TCATATAGCTAAAGGTGAAAGTCGAACGATATGA,-0.396
7,TCGAGTAGGTGAGGGGCATTCAGAATGGCGTCGA,-0.687
8,TCATAGAGGTAATACAGGTGAAAGTCGGCATCTA,0.0318
9,TATATTAGTTGATTAGGGCAACCGAAACAGCGGA,0.982
10,ACTAGTTGGTCAGCTGAGGTCACACGCAATTCGG,3.63
11,CGAACTAGGTCAGAACAGGACAGCGAAGGATGAT,-0.0467
12,CGTCCAAGGTCAATGCTAGGTTAGTGAAAGCATT,2.58
13,AGTCAAAGTTCATTAGGTAACGTAAGATTCAGCT,5.43
14,CCTAATAGTTGACCATAAGGGCAACCGAAGCTCG,0.915
15,CAAACTAGTTCACAGAGGTCAAAGTCCGTGCGTA,7.92
16,CCGACTGGGGCAAAAGGTTACCATAAGCCAGCCC,-0.455
17,TCTTGTAGATCAACAGGAGCTTAAGAAAGATCGA,-0.768
18,ACAGACAGGTGAGTGAATGTAACTCAGCTGGACG,-0.199
19,ATTATTAGTTGAGACGAGGGCAACCGATAGGTTG,1.63
20,AGAATGAGGATATACGTAGATCAGGGAAGAAAGT,-0.0995

# From the supplement of paper PMC6555819
